Screening data deposited in PubChem BioAssay by National Center for Advancing Translational Sciences (NCATS).
This is a sample that favours compounds with a hit; in the whole collection about 12% have one here.
TDP1 inh – blocks human tyrosyl-DNA phosphodiesterase 1 | Q9NUW8 | recombinant TDP1, AlphaScreen DNA substrate cleavage | Potency, µM (series often up to 130 µM), hits mostly inhibitors | hit rate 0.28% among 350,000; note: nearly all actives have a fitted effect of over 40% in size
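E. coli-derived human Tdp1, 1 nM final. Cpd preinc 15 min RT; substrate 15 nM final, 5 min RT; AS bead mix 10 ug/ml final, 10 min RT. Signal loss = tyrosine-FITC cleavage. No-enzyme wells = max signal.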
Sfp PPTase inh – blocks B. subtilis Sfp PPTase activity. Potency, µM, usual class: inhibitors. AID 1490. Q9F4F7. hit rate 3.5% among 310,000. Biochemical Sfp PPTase activity, qHTS;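 note: the enzyme is Sfp with the accession as filed and its product quenches rhodamine fluorescence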
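With Hepes-Na pH 7.6 buffer containing 10 mM MgCl2, Sfp (15 nM) modified BHQ-2-YbbR (12.5 uM) using rhodamine-CoA (5 uM). Two reads 30 minutes apart at 525/598 nm yielded each well's rate.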
JMJD2A Tudor inh – JMJD2A Tudor domain (human) inhibition | hit rate 4.4% among 390,000 | Potency, µM (highest dose often 114 µM), actives largely listed as inhibitors | AlphaScreen JMJD2A-Tudor / H3K4me3 peptide binding | AID 504339; note: nearly all actives have a fitted effect of over 50% in size
BAZ2B inh – inhibitors of human BAZ2B bromodomain; Potency, µM (titrated, usually from 114 µM), hits mostly inhibitors; Q9UIF8; hit rate 4.4% among 360,000; AlphaScreen BAZ2B-H3K14Ac peptide displacement; note: nearly all actives have a fitted effect of over 60% in size
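AlphaScreen displacement: compounds (up to 110uM) incubated 30 min at room temperature with a preformed 50 nM BAZ2B/50 nM biotinylated H3K14Ac peptide complex in PBS pH 7.4 with Tween-20. Donor and acceptor beads at 10 ug/mL final added, 20 min light-protected before reading.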
G9a block – inhibitors of human histone lysine methyltransferase G9a; hit rate 8.8% among 350,000; Potency, µM (top dose mostly 102 µM), usual class: inhibitors; G9a H3K9 monomethylation, AlphaScreen, 2 h; note: nearly all actives have a fitted effect of over 75% in size
Target sequence (Q96KQ7 913-1193 limits assumed): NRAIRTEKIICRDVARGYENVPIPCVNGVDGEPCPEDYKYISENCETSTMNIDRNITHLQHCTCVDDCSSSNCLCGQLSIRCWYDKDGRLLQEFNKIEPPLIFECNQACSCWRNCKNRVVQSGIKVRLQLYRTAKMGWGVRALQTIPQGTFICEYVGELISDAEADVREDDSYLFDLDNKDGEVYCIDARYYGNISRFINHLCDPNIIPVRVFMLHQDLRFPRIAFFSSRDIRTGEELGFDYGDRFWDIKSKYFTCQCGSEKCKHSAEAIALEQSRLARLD
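G9a (20 nM) was preincubated 15 min with compound, then reacted 2 h at room temperature with 500 nM biotin-H3K9 peptide and 20 µM SAM. Monomethyl-H3K9 detected by AlphaScreen using anti-H3K9me1 antibody.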
HP1b binding inh – HP1-beta chromodomain-methylated histone interaction inhibition | hit rate 0.56% among 390,000 | P83916 | Potency, µM (series often up to 114 µM), actives largely listed as inhibitors | AlphaScreen HP1-beta / biotin-H3K9me3 peptide binding; note: nearly all actives have a fitted effect of over 70% in size
Target sequence (P83916 whole entry, looked up): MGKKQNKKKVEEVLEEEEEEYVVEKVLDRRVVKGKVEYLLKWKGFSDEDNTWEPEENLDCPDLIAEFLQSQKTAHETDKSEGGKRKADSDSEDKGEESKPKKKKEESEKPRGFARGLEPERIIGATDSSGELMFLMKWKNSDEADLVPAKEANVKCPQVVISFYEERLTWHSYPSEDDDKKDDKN
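Compound inhibition of the preformed complex between 50 nM HP1-beta and 50 nM biotinylated H3K9me3 peptide was read by AlphaScreen. Buffer was PBS pH 7.4 with 0.01% Tween-20. Incubations ran 30 min at room temperature, with 10 ug/mL donor/acceptor beads.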
Each line names hits and unclear results; the compound was inactive in the other large screens; ! = not confirmed by another sample. Calls come from the whole dose curve; as a rule, active = well fitted curve in the direction sought with a large enough effect; inconclusive = small, poorly fitted or top-dose-only effect, or another doubt; inactive = no such curve, though single readings can be large; an effect the other way counts as inactive or inconclusive.

CC(=O)N1CCN(CC(=O)c2ccc(Br)cc2)CC1	G9a block 2µM
COc1ccc(NC2CCCN(C(=O)CCC3=NNC(=O)CC3)C2)cc1 (centres undefined)	G9a block inconclusive
O=[N+]([O-])c1ccc(Sc2ccccn2)nc1	G9a block 45µM
Clc1ccc(CNc2ccccc2NCc2ccc(Cl)nc2)cn1	JMJD2A Tudor inh inconclusive, BAZ2B inh inconclusive, G9a block 3.2µM
CCOc1ccc(N=Nc2cc(C(C)C)ccc2O)cc1	JMJD2A Tudor inh 18µM, BAZ2B inh 5.6µM, G9a block 20µM, HP1b binding inh 14µM
COc1ccc2c(c1)-c1nc(/N=C/c3c(O)ccc4ccccc34)sc1CC2	JMJD2A Tudor inh 40µM, BAZ2B inh inconclusive, G9a block 1.6µM, HP1b binding inh inconclusive
O=[N+]([O-])c1ccc(Sc2nnnn2-c2ccccc2)nc1	none
O=C(COC(=O)c1ccc[nH]c1=O)Nc1ccc(S(=O)(=O)N2CCCC2)cc1	JMJD2A Tudor inh inconclusive (no result: TDP1 inh)
FC(F)(F)c1ccc2c(c1)C1C=CCC1C(c1ccncc1)N2 (centres undefined)	JMJD2A Tudor inh inconclusive, BAZ2B inh 45µM, G9a block inconclusive
C=CCOc1cccc(C2C(C(=O)c3cc4ccccc4o3)=C(O)C(=O)N2c2cc(C)on2)c1 (centres undefined)	JMJD2A Tudor inh inconclusive, G9a block 39.8µM
O=C(NCC(=O)N1CCOCC1)c1ccc(Cl)c(Cl)c1	none (no result: Sfp PPTase inh, BAZ2B inh, G9a block)
O=[N+]([O-])c1ccc(O)c(P(=O)(c2ccccc2)c2ccccc2)c1	G9a block inconclusive (no result: TDP1 inh)
CSc1ccccc1NC(=O)CN(C)CC(=O)c1c(C)[nH]c2ccccc12	G9a block inconclusive (no result: Sfp PPTase inh)
COc1ccc(C(C#N)N2CCC(c3ccccc3)=N2)cc1OC (centres undefined)	G9a block 18µM
Cc1cc(/C=C2\SC(=O)N(C)C2=O)c(C)n1-c1ccc(S(N)(=O)=O)cc1	G9a block 44.7µM (no result: TDP1 inh)
CC(=O)c1ccc(OCC(C)Oc2ccc(C#N)cc2)cc1 (centres undefined)	none
CCOc1ccc(NC(=O)CSc2nnc3c(C)cc4ccccc4n23)cc1	none (no result: TDP1 inh, Sfp PPTase inh)
COCCOC1CCN(C(=O)C2CCC(=O)N(CCc3ccccc3)C2)CC1 (centres undefined)	none (no result: G9a block)
CCCCN1C(=O)C(=O)N(CC(=O)N2N=C3/C(=C/c4ccco4)CCCC3C2c2ccco2)C1=O (centres undefined)	Sfp PPTase inh 45µM, JMJD2A Tudor inh inconclusive, G9a block inconclusive
CCCCCCCCCCC(C)(C)C(=O)Nc1c(OC)cc(OC)cc1OC	none (no result: JMJD2A Tudor inh, BAZ2B inh, HP1b binding inh)
CCOC(=O)c1sc2nccc(N(C)C)c2c1N=CNOC	JMJD2A Tudor inh 25µM
O=Cc1cccc(OC(=O)/C=C/c2ccco2)c1	JMJD2A Tudor inh 35.5µM, G9a block inconclusive, HP1b binding inh 14.1µM (no result: TDP1 inh)
CCOc1cc(-c2cc(-c3ccc(C)o3)nc(N)c2C#N)ccc1O	G9a block 40µM
CCN1CCCC1CNC(=O)c1cc2c(-c3ccc(Cl)cc3)nn(C)c2s1 (centres undefined)	G9a block 79.4µM
O=C(COc1ccc2oc(-c3ccccc3)cc(=O)c2c1)NCc1ccco1	TDP1 inh 50µM, JMJD2A Tudor inh inconclusive, BAZ2B inh inconclusive
COc1ccc(Nc2ccc(C(=O)O)cc2[N+](=O)[O-])cc1	none
Cc1ccc(NC(=O)CN2C(=O)N/C(=C/c3ccc(N4CCOCC4)cc3)C2=O)cc1	none
COc1cc2c(cc1OC)C(COc1ccc3c(C)cc(=O)oc3c1)N(C(=O)c1cccc(C)c1)CC2 (centres undefined)	none (no result: Sfp PPTase inh)
COc1ccc(Nc2ccc([N+](=O)[O-])cc2[N+](=O)[O-])cc1	JMJD2A Tudor inh 50µM, BAZ2B inh 25µM, G9a block 13µM, HP1b binding inh inconclusive
Cc1ccc(Cl)cc1NC(=O)C1CCC(CNS(=O)(=O)c2cccc3nsnc23)CC1 (centres undefined)	none (no result: Sfp PPTase inh)
COc1ccc(N2CCN(CC(=O)NC(=O)NC(C)(C)C)CC2)cc1	G9a block 79µM
O=C1c2ccccc2C(=O)N1c1ccccn1	none (no result: Sfp PPTase inh, BAZ2B inh, G9a block)
CCCCCOc1ccccc1CN1C(=O)C(=O)c2cc(C)ccc21	JMJD2A Tudor inh 18µM, BAZ2B inh 6.3µM, G9a block 8.9µM, HP1b binding inh inconclusive (no result: Sfp PPTase inh)
O=C(NC(=S)N1CCOCC1)c1ccc([N+](=O)[O-])cc1	BAZ2B inh inconclusive, G9a block 8.91µM
CCCCOc1ccc(CNC(=O)c2cnc3sc(N4CCC(C)CC4)nn3c2=O)cc1	none (no result: Sfp PPTase inh)
CN1CCN(c2ncc3nc(-c4ccccc4)c(=O)n(C)c3n2)CC1	none (no result: TDP1 inh, JMJD2A Tudor inh, BAZ2B inh, HP1b binding inh)
COc1ccc([C@@H]2[C@@H]3C(=O)N(C(C)(C)C)C(=O)[C@@H]3[C@]3(Cc4ccc(Cl)cc4)C(=O)N(c4cccc(C)c4)C(=O)N23)cc1	none (no result: TDP1 inh, G9a block)
O=C(/C=C/c1ccc(Cl)cc1)NC(=S)NN1CCCCC1c1cccnc1 (centres undefined)	BAZ2B inh inconclusive, G9a block 22µM (no result: JMJD2A Tudor inh, HP1b binding inh)
CCC(C)NC(=O)C1CCN(S(=O)(=O)c2ccc3c(c2)CCCN3C(C)=O)CC1 (centres undefined)	none (no result: Sfp PPTase inh)
CCc1cn([C@H]2C[C@H](O)[C@@H](CO)O2)c(=O)[nH]c1=O	none
Cc1sc(/N=C/c2c(O)ccc3ccccc23)c(C#N)c1C	G9a block 10µM (no result: JMJD2A Tudor inh, HP1b binding inh)
FC(F)(F)c1ccccc1-c1nccc(-n2ccnc2)n1	Sfp PPTase inh inconclusive (no result: TDP1 inh, JMJD2A Tudor inh, BAZ2B inh, HP1b binding inh)
CCCCC(=O)NC(c1ccccc1)c1ccc2cccnc2c1O (centres undefined)	BAZ2B inh 40µM (no result: TDP1 inh)
COc1ccc(/C=C/C(=O)C2C(=O)C=C(C)OC2=O)cc1O (centres undefined)	BAZ2B inh 50.1µM
C/C(=C\C1CCCCC1)C(NC(=O)c1cccnc1)c1ccc(-c2ccccc2)cc1 (centres undefined)	none (no result: JMJD2A Tudor inh, BAZ2B inh, G9a block, HP1b binding inh)
Cn1c(=O)n(C)c2cc(CNCc3ccccc3)ccc21	none (no result: Sfp PPTase inh)
Cc1ccc(C(=O)C2=C(O)C(=O)N(c3ncccn3)C2c2ccc(Cl)cc2)o1 (centres undefined)	G9a block 10µM
CC(C)(C)c1ccccc1OCCCCN1CCCC1	none
O=[N+]([O-])c1ccc(SCc2c(F)cccc2Cl)nc1	JMJD2A Tudor inh 56µM, BAZ2B inh inconclusive (no result: G9a block)
Cc1cccc(C)c1OCCCCn1c(C2CC(=O)N(c3ccc(F)cc3)C2)nc2ccccc21 (centres undefined)	JMJD2A Tudor inh inconclusive, G9a block 14µM (no result: Sfp PPTase inh)
Cc1cccc(C#Cc2ccccc2)n1	Sfp PPTase inh 50.1µM!, JMJD2A Tudor inh inconclusive, G9a block 20µM!
CCN(CC)C(=O)c1sc(NC(=O)c2ccc(Br)o2)c(C(=O)OC)c1C	none
COc1cccc(N2CCN(C(=O)CCC(=O)c3ccc(Cl)s3)CC2)c1	none (no result: Sfp PPTase inh)
O=C(CSc1nnc(NC2CCCCC2)s1)NCc1ccco1	G9a block inconclusive (no result: BAZ2B inh)
COCCn1c(N/N=C(C)/C=C/c2ccccc2)nc2c1c(=O)[nH]c(=O)n2C	Sfp PPTase inh 40µM (no result: JMJD2A Tudor inh, G9a block, HP1b binding inh)
O=C(CSc1nnc2scc(-c3ccc(Cl)cc3)n12)NCc1ccco1	none
